This is part of a sample that, as a whole, favours compounds with a hit. Of some 79,000 tested, about 15% had one in any assay. Rule as the data show it: active = growth inhibition above about 70%; inactive = the rest.
Legend:
[1] = NCI Yeast Anticancer Drug Screen. Data for the rad50 strain (AID 155);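 also: 0% = growth of vehicle-only cultures of the same strain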; conditions: S. cerevisiae rad50 strain growth inhibition; at 50.0 µM; active compounds read high
Summary of the method: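 Cells are treated with compound, grown, and their growth is then scored against vehicle-only cultures of the same repair-deficient yeast strain.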

[2] = NCI Yeast Anticancer Drug Screen. Data for the mec2-1 strain (AID 157); conditions: S. cerevisiae mec2-1 strain, at 50.0 µM, active compounds read high
Summary of the method: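 Yeast mec2-1 mutant treated with compound. Readout: growth inhibition vs vehicle controls.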

[3] = NCI Yeast Anticancer Drug Screen. Data for the sgs1 mgt1 strain (AID 161);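 also: 0% = growth of cultures given vehicle only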; conditions: S. cerevisiae sgs1 mgt1 strain, at 50.0 µM, active compounds read high
Summary of the method: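 Read-out: growth inhibition vs vehicle controls. Cells: mutant yeast strain deficient in DNA damage repair.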

[4] = NCI Yeast Anticancer Drug Screen. Data for the cln2 rad14 strain (AID 165);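 also: 0% = growth equal to vehicle treated cultures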; conditions: S. cerevisiae cln2 rad14 strain, at 50.0 µM, active compounds read high
Summary of the method: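 cln2 rad14 yeast strain; compound exposure; growth inhibition read vs vehicle controls.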

[5] = NCI Yeast Anticancer Drug Screen. Data for the bub3 strain (AID 167); conditions: S. cerevisiae bub3 mutant strain, at 50.0 µM, active compounds read high
Summary of the method: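 Part of a panel of yeast mutants defective in DNA damage repair or cell cycle regulation. Each strain is grown with compound, and inhibition is calculated relative to solvent-treated cultures.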

[6] = NCI Yeast Anticancer Drug Screen. Data for the mlh1 rad18 strain (AID 175); conditions: S. cerevisiae mlh1 rad18 strain growth inhibition; at 50.0 µM; active compounds read high
Summary of the method: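 Yeast w/ defined DNA-repair lesions; compound exposure; growth vs vehicle controls → % inhibition.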

Measured: growth inhibition

C=CC[N+](C)(C)C
inactive: [1] 6.75% | [2] -27.9% | [3] 5.75% | [4] 7.7% | [5] 14.2% | [6] 7.4%

Cc1cccc(CO)c1
inactive: [1] 14.3% | [2] -28.6% | [3] -25.1% | [4] -57% | [5] -18.4% | [6] -22.1%

COc1cccc(O)c1O
inactive: [1] 3.45% | [2] 9.4% | [3] 1.2% | [4] 16.9% | [5] 9.95% | [6] 19.4%

CCOc1ccccc1/C=N/Nc1nc2ccccc2o1
inactive: [1] 30.6% | [2] 0.4% | [3] -2.8% | [4] -23.8% | [5] 6.85% | [6] 33.6%

Cc1cc(NC(=O)CSCC(=O)O)no1
inactive: [1] -19.2% | [2] -34.5% | [3] -2.45% | [4] 7.8% | [5] -7.8% | [6] -2.75%

N#CCCc1ccc(O)cc1
inactive: [1] -25.1% | [2] -44.2% | [3] -34.9% | [4] 1.55% | [5] -17.9% | [6] -19.1%

Nc1nc2c(c(-c3nc(N)nc4c3CCc3ccccc3-4)n1)CCc1ccccc1-2
inactive: [1] -0.5% | [2] -12.6% | [3] -25.1% | [4] 3.05% | [5] -20.5% | [6] 2.9%

CN1C(=O)CN2CCc3ccccc3C2c2cc(Cl)ccc21 (configuration not stated)
inactive: [1] 33.3% | [2] 26.4% | [3] 47.6% | [4] 22.1% | [5] 48% | [6] 42.1%

O=C(/C=C\c1ccc(O)cc1)c1ccccc1
inactive: [1] 15.9% | [2] -14.3% | [3] 45.9% | [4] 8.6% | [5] 29.6% | [6] 14.1%

OC1CCCc2ccccc21 (configuration not stated)
inactive: [1] 17.6% | [2] 17.4% | [3] 13.6% | [4] -17.9% | [5] 0.85% | [6] 20.2%

O/N=C/c1ccc(O)cc1O
inactive: [1] -11.9% | [2] -5.45% | [3] -32.1% | [4] -29.9% | [5] 17.9% | [6] -33.4%

COc1ncnc2c1cnn2C
inactive: [1] 7.6% | [2] 3.6% | [3] 13.3% | [4] -35.1% | [5] -3.85% | [6] 2.9%

Nc1ccc(N)c([N+](=O)[O-])c1
inactive: [1] -30.9% | [2] -17.8% | [3] -27.3% | [4] -39% | [5] -14.8% | [6] -15.2%

Cc1ccc(C(=O)NC2c3ccccc3Oc3ccccc32)cc1
inactive: [1] -0.25% | [2] -7.7% | [3] 4.65% | [4] -12% | [5] 6.85% | [6] -5%

Cc1cccc([N+](=O)[O-])c1Cl
inactive: [1] -39.2% | [2] -72.5% | [3] -36.5% | [4] 10.6% | [5] -30.8% | [6] -17.6%

CCCCNC1(C#N)CCN(Cc2ccccc2)CC1
inactive: [1] -2.25% | [2] -7.95% | [3] -5.9% | [4] 6.75% | [5] -1.25% | [6] -5.7%

CCc1nc(N)nc(N)c1-c1ccc(Cl)cc1
inactive: [1] -9.9% | [2] 2.9% | [3] -4.45% | [4] -42.5% | [5] -14% | [6] -21.2%

O=C(c1ccc(Cl)cc1)c1ccccc1Cl
inactive: [1] 37.9% | [2] -8.3% | [3] 41.3% | [4] -41.1% | [5] 25% | [6] 19%

O=P(O)(O)OCC(O)CO (configuration not stated)
inactive: [1] -4.6% | [2] -7.3% | [3] 8.95% | [4] 25.3% | [5] -22.1% | [6] -10.5%

Cc1ccc(/C(C#N)=C/c2ccc3c(c2)OCO3)cc1
inactive: [1] 23.6% | [2] 25.5% | [3] 26.3% | [4] -14.3% | [5] 47.8% | [6] 21.2%

Clc1ccc(-c2nnc(-c3cccc4ccccc34)o2)cc1
inactive: [1] -22.9% | [2] -56.9% | [3] -29.4% | [4] 0.15% | [5] -19.6% | [6] -24.6%

CC(C)(O)C#CC#CC(C)(C)O
inactive: [1] 30.9% | [2] 4.2% | [3] 5.4% | [4] 3.8% | [5] -41% | [6] -0.55%

Source: PubChem BioAssay (NCI)
